In PubChem BioAssay (NCI):
About 83,000 compounds went through this panel and 20% of them were active in at least one assay; those are over-represented in the sample as a whole.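 Step 1: grow cells in 96-well plates. Step 2: add test compound at a single concentration. Step 3: incubate 48 h. Step 4: record percent growth.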 Calls of active or inactive are those of the source. How the source made its calls: active means growth percent below 10; inactive means the rest.

Experiments:
Assay in all cases: NCI-60 one-dose screen, 48 h (100 = growth as untreated, 0 = no growth, -100 = all killed)
Settings in all cases: 10 µM unless noted
HT29 colon = test system: HT29 colon
SNB-75 CNS = test system: SNB-75 CNS
SNB-19 CNS = test system: SNB-19 CNS
U251 CNS = test system: U251 CNS
PC-3 prostate = test system: PC-3 prostate
SK-MEL-5 melanoma = test system: SK-MEL-5 melanoma
UACC-62 melanoma = test system: UACC-62 melanoma
LOX IMVI melanoma = test system: LOX IMVI melanoma
SK-MEL-28 melanoma = test system: SK-MEL-28 melanoma
SK-MEL-2 melanoma = test system: SK-MEL-2 melanoma

Measured: growth

Cn1cc(-c2nc(-c3c[nH]c4ncc(F)cc34)cs2)c2cccnc21
inactive: HT29 colon 112% | SNB-75 CNS 101% | SNB-19 CNS 108% | U251 CNS 98.6% | PC-3 prostate 104% | SK-MEL-5 melanoma 97.9% | UACC-62 melanoma 89.1% | LOX IMVI melanoma 98% | SK-MEL-28 melanoma 111% | SK-MEL-2 melanoma 120%

O=[P@@]1(c2ccccc2)O[C@H](COCc2ccccc2)[C@@H](OCc2ccccc2)[C@H](OCc2ccccc2)[C@H]1NCc1ccccc1
active: LOX IMVI melanoma 5.71%
inactive: HT29 colon 10.9% | SNB-75 CNS 27.9% | SNB-19 CNS 33.9% | U251 CNS 20.9% | PC-3 prostate 10.5% | SK-MEL-5 melanoma 38% | UACC-62 melanoma 24% | SK-MEL-28 melanoma 49.2% | SK-MEL-2 melanoma 29.5%

O=C(Nc1ccncc1)C(=O)c1cn(S(=O)(=O)c2cccc(F)c2)c2ccccc12
inactive: SNB-75 CNS 29.6% | SNB-19 CNS 76.5% | U251 CNS 22.2% | PC-3 prostate 47% | SK-MEL-5 melanoma 28.7% | UACC-62 melanoma 37.1% | LOX IMVI melanoma 45.2% | SK-MEL-28 melanoma 55.5%
active: HT29 colon 1.12% | SK-MEL-2 melanoma -7.51%

CC(=O)Nc1ccc2c(c1)Cc1c(F)c(F)c(F)c(F)c1-2
inactive: HT29 colon 97.1% | SNB-75 CNS 44% | SNB-19 CNS 90.3% | U251 CNS 78.8% | PC-3 prostate 81.9% | SK-MEL-5 melanoma 84.7% | UACC-62 melanoma 77.4% | LOX IMVI melanoma 80.3% | SK-MEL-28 melanoma 102%
active: SK-MEL-2 melanoma -27.7%

CN(C(=O)c1ccccc1)N(C)C(=O)c1ccccc1
inactive: HT29 colon 93.4% | SNB-75 CNS 105% | SNB-19 CNS 101% | U251 CNS 108% | PC-3 prostate 91.6% | SK-MEL-5 melanoma 108% | UACC-62 melanoma 102% | LOX IMVI melanoma 106% | SK-MEL-28 melanoma 110% | SK-MEL-2 melanoma 106%

CC(C)(C)c1cc(O)c(O)c(C(C)(C)C)c1
inactive: HT29 colon 53.9% | SNB-75 CNS 60.8% | SNB-19 CNS 56.9% | U251 CNS 36% | PC-3 prostate 39.3% | SK-MEL-5 melanoma 70.4% | UACC-62 melanoma 33% | LOX IMVI melanoma 47.3% | SK-MEL-28 melanoma 74.9% | SK-MEL-2 melanoma 76.6%

Cn1cc(-c2csc(-c3cn(C)c4ncccc34)n2)c2cccnc21
inactive: HT29 colon 98.7% | SNB-75 CNS 75.7% | SNB-19 CNS 94% | U251 CNS 96% | PC-3 prostate 86.9% | SK-MEL-5 melanoma 84.9% | UACC-62 melanoma 79.4% | LOX IMVI melanoma 95% | SK-MEL-28 melanoma 101% | SK-MEL-2 melanoma 107%

Clc1cccc(Cc2cn3cc(-c4ccccc4)nc3s2)c1
active: SK-MEL-5 melanoma 2.66%
inactive: HT29 colon 53.4% | SNB-75 CNS 73.8% | SNB-19 CNS 65.8% | U251 CNS 67.7% | PC-3 prostate 51.8% | UACC-62 melanoma 23.3% | LOX IMVI melanoma 23.5% | SK-MEL-28 melanoma 48.8% | SK-MEL-2 melanoma 72%

Cc1ccc(NC(=O)COC(=O)c2ccc(S(=O)(=O)N3CCCCCC3)cc2)cc1
inactive: HT29 colon 106% | SNB-75 CNS 94.7% | SNB-19 CNS 33.4% | U251 CNS 104% | PC-3 prostate 93.6% | SK-MEL-5 melanoma 104% | UACC-62 melanoma 95% | LOX IMVI melanoma 97.1% | SK-MEL-28 melanoma 119% | SK-MEL-2 melanoma 144%

COc1ccc(-c2oc3cc(O)c(OC)c(O)c3c(=O)c2OC)cc1O
inactive: HT29 colon 46.2% | SNB-75 CNS 16.4% | SNB-19 CNS 30.9% | U251 CNS 14% | PC-3 prostate 15.5% | UACC-62 melanoma 36% | LOX IMVI melanoma 15.8% | SK-MEL-28 melanoma 60.6% | SK-MEL-2 melanoma 45.6%
active: SK-MEL-5 melanoma 8.22%

CSc1nc2c(c(=O)[nH]1)C(c1ccc(Cl)cc1)C1=C(N2)/C(=C/c2ccc(Cl)cc2)CNC1 (stereo not given)
active: HT29 colon -36.6% | U251 CNS -16.1% | LOX IMVI melanoma -61.3%
inactive: SNB-75 CNS 51.9% | SNB-19 CNS 46.8% | PC-3 prostate 42% | SK-MEL-5 melanoma 77.1% | UACC-62 melanoma 89.2% | SK-MEL-28 melanoma 87.9% | SK-MEL-2 melanoma 78.4%

COc1ccc(-c2noc(N)c2-c2cc(OC)c3c(c2)OCO3)cc1
inactive: SNB-19 CNS 53.5% | U251 CNS 10.7% | PC-3 prostate 31.1% | SK-MEL-5 melanoma 21.2% | UACC-62 melanoma 44.1% | LOX IMVI melanoma 29.7% | SK-MEL-28 melanoma 51.8%
active: HT29 colon 7.22% | SNB-75 CNS 3.98% | SK-MEL-2 melanoma -1.35%

CN(C)c1nc(-c2ccco2)n2nc(-c3ccco3)cc2n1
inactive: HT29 colon 96.9% | SNB-75 CNS 81.8% | SNB-19 CNS 98.9% | U251 CNS 88.9% | PC-3 prostate 84.4% | SK-MEL-5 melanoma 81.8% | UACC-62 melanoma 82.2% | LOX IMVI melanoma 75.8% | SK-MEL-28 melanoma 119% | SK-MEL-2 melanoma 122%

Nc1ccccc1-c1ccc([N+](=O)[O-])cc1
inactive: HT29 colon 78.1% | SNB-75 CNS 71.9% | SNB-19 CNS 67.3% | U251 CNS 67.4% | PC-3 prostate 38.9% | SK-MEL-5 melanoma 34.8% | UACC-62 melanoma 24.9% | LOX IMVI melanoma 54.7% | SK-MEL-28 melanoma 88.4% | SK-MEL-2 melanoma 24.3%

O=C1C2C3C=CC(O3)C2C(=O)N1Nc1ccccc1 (stereo not given)
inactive: HT29 colon 112% | SNB-75 CNS 93.3% | SNB-19 CNS 111% | U251 CNS 109% | PC-3 prostate 97.5% | SK-MEL-5 melanoma 109% | UACC-62 melanoma 100% | LOX IMVI melanoma 98% | SK-MEL-28 melanoma 105% | SK-MEL-2 melanoma 133%

CC[N+](CC)(CCOCCOCC[N+](CC)(CC)Cc1ccc([N+](=O)[O-])cc1)Cc1ccc([N+](=O)[O-])cc1
inactive: HT29 colon 113% | SNB-75 CNS 85.7% | SNB-19 CNS 101% | U251 CNS 100% | PC-3 prostate 87.6% | SK-MEL-5 melanoma 96.8% | UACC-62 melanoma 88.4% | LOX IMVI melanoma 104% | SK-MEL-28 melanoma 115% | SK-MEL-2 melanoma 106%

CCOC(Cc1c(N)[nH]c(=S)[nH]c1=O)OCC
inactive: HT29 colon 99.2% | SNB-75 CNS 96.7% | SNB-19 CNS 106% | U251 CNS 103% | PC-3 prostate 95.3% | SK-MEL-5 melanoma 95.5% | UACC-62 melanoma 104% | LOX IMVI melanoma 95.3% | SK-MEL-28 melanoma 102% | SK-MEL-2 melanoma 124%

O=C(/C=C/c1ccccc1)CC(c1ccccc1)N1CCOCC1 (stereo not given)
active: HT29 colon -39.3% | U251 CNS 0.707% | LOX IMVI melanoma -92% | SK-MEL-2 melanoma -24.5%
inactive: SNB-75 CNS 105% | SNB-19 CNS 71.8% | PC-3 prostate 89% | SK-MEL-5 melanoma 98.9% | UACC-62 melanoma 85.4% | SK-MEL-28 melanoma 107%

Cn1cc(-c2nc(-c3c[nH]c4ncccc34)cs2)c2cccnc21
inactive: HT29 colon 73.1% | SNB-75 CNS 47.1% | SNB-19 CNS 82.5% | U251 CNS 71.6% | PC-3 prostate 76.6% | SK-MEL-5 melanoma 57.8% | UACC-62 melanoma 58.6% | LOX IMVI melanoma 54.3% | SK-MEL-28 melanoma 90.6% | SK-MEL-2 melanoma 52.7%
